In PubChem BioAssay (EPA / NIEHS) one finds outcome and AC50 data, which are given here for 40 molecules.

Structures are written as SMILES. Calls of active or inactive are those of the source. How the source made its calls: active means hit-call score of the fitted dose curve at least 0.9, where 1 is the maximum; inactive means score below 0.9.

A short description of this assay: ATG_VDRE_CIS: Attagene CIS-FACTORIAL HepG2 Assay for human Vitamin D Receptor Element (VDRE) (AID 2282968). The note with it: HepG2 VDRE cis-reporter transcription, actives raise or lower the signal. Here is the method:
ATG_CIS is a cell-based, multiplexed-readout assay that uses HepG2, a human liver cell line, with measurements taken at 24 hours after chemical dosing in a 24-well plate.ATG_VDRE_CIS is one of 52 assay component(s) measured or calculated from the ATG_CIS assay. It is designed to make measurements of mRNA induction, a form of inducible reporter, as detected with fluorescence intensity signals by Reverse transcription polymerase chain reaction (RT-PCR) and Capillary electrophoresis technology.Data from the assay component ATG_VDRE_CIS was analyzed into 1 assay endpoint. This assay endpoint, ATG_VDRE_CIS, was analyzed with bidirectional fitting relative to DMSO as the negative control and baseline of activity. Using a type of inducible reporter, measures of mRNA for gain or loss-of-signal activity can be used to understand the reporter gene at the transcription factor-level as they relate to the gene VDR. Furthermore, this assay endpoint can be referred to as a primary readout, because this assay has produced multiple assay endpoints where this one serves a reporter gene function. To generalize the intended target to other relatable targets, this assay endpoint is annotated to the nuclear receptor intended target family, where the subfamily is non-steroidal.
Human liver HepG2 cells are transiently transfected with multiple reporter transcription units (MRTUs) in 6-well plates using FuGene 6 reagent (Roche; 3 ml FuGene/1 mg DNA). The MRTU constructs are regulated by a cis-regulating element (promoter). […] A major difference between the CIS and TRANS system is that in CIS activities of endogenous TFs are measured, whereas the TRANS assay evaluates changes in activities of exogenous, chimeric NR-Gal4 proteins. […] At the end of 24 hour incubation, total RNA was isolated using TriZol reagent (Invitrogen). The isolated RNA is then reverse-transcribed using oligo(dT) primer and Mo-MLV reverse transcriptase (Invitrogen) with DNAse I (Ambion) treatment for 30 min. The one-tenth of the produced cDNA was amplified by PCR using Taq DNA polymerase (Invitrogen) and two reporter sequence-specific primers. The PCR products were fluorescently labeled by primer extension with 6-arboxyfluorescein (6-FAM) 5'-labeled reporter sequence-specific primer (2 min at 95 C, 20 s at 68 C and 10 min at 72 C) and these products were digested with 5U of HpaI (New England Biolabs) for 2h at 37 C. The fragments were purified using Qiaquick PCR columns (Qiagen), analyzed on an ABI 3130xL genetic analyzer (Applied Biosystems) with peak positions identified by using a set of X-rhodamine (ROX)-labeled MapMarker1000 molecular weight standards (BioVentures). The raw capillary electrophoresis data was processed using Attagraph software (Attagene).
Take `CCCCOCC(C)O` (stereo not given): the molecule was classed as inactive.

For orientation: AC50 means the midpoint of the concentration-response curve, whichever way the signal moves. Take `Cc1cccc(C(C)(C)C)c1O`: the AC50 is 19.9 µM (active).

`Fc1ccc(Br)cc1`: the call was inactive.

With `CC1=CCC2CC1C2(C)C` (stereo not given), the call was inactive.

As to `c1ccc(Nc2cccc3ccccc23)cc1`, the concentration at half-maximal activity (AC50) was 10.3 µM (active).

For the molecule `CC1(C)CC(O)CC(C)(C)N1[O]`, the molecule was called inactive.

As for `Cc1c(C(=O)c2c[nH]n(C)c2=O)ccc(S(C)(=O)=O)c1C1=NOCC1`, the molecule was classed as inactive.

Turning to `Oc1ccccc1Cc1ccccc1O`, the AC50 is 133 µM (active).

`CC(CC(C)C)=NO`: the result was inactive.

With `C=C[Si](OCCOC)(OCCOC)OCCOC`, the AC50 is 5.92 µM (active).

Consider `CCC(C)c1ccccc1` (stereo not given), for which the molecule was classed as inactive.

As to `O=C(C=Cc1ccccc1)OCCc1ccccc1`, the AC50 was 28 µM (active).

As to `CCCCCCCC(=O)OCC`, the call was inactive.

As for `N#Cc1ccc(C2CCCc3cncn32)cc1` (stereo not given), the molecule was called inactive.

As to `Nc1cccc(N)n1`, the molecule was called inactive.

As to `COC(Cc1ccccc1)OC`, the call was inactive.

Consider `CC(C)(CO)C(O)C(=O)NCCCO` (stereo not given), for which the outcome was inactive.

With `O=C(O)/C=C/c1ccccc1`, the molecule was called inactive.

Regarding `C=C(C)C(=O)OCC(O)COc1ccc(C(C)(C)c2ccc(OCC(O)COC(=O)C(=C)C)cc2)cc1` (stereo not given), the AC50 is 9.75 µM (active).

In the case of `C=CCCCCCCCCC=O`, the call was inactive.

As for `CCCCc1ccc(Cl)cc1`, the result was inactive.

Take `Cc1c[nH]c(=O)[nH]c1=O`: the molecule was classed as inactive.

Take `C=CC(=O)OCCCCCCCCCC`: the result was inactive.

`C1CCSC1`: the molecule was called inactive.

On to `C=CC(C)(CCC=C(C)C)OC(=O)C=Cc1ccccc1` (stereo not given), for which the molecule was called inactive.

`OCCCc1ccccc1`: the call was inactive.

`C=C(C)C1CC=C(C)C(OC(C)=O)C1` (stereo not given): the call was inactive.

As for `CC(Cl)COP(=O)(OCC(C)Cl)OCC(C)Cl` (stereo not given), the AC50 is 3.75 µM (active).

As for `CCCCCCO`, the call was inactive.

For `C=CCCCCCCCCO`, the molecule was classed as inactive.

As for `NNS(=O)(=O)c1ccc(Oc2ccc(S(=O)(=O)NN)cc2)cc1`, the molecule was classed as inactive.

With `C=CC(C)(O)CC/C=C(\C)CC` (stereo not given), the molecule was called inactive.

On to `C1CNCCN1`, for which the molecule was called inactive.

For the molecule `CCCC=C(C=O)CC`, the molecule was called inactive.

Turning to `CCOC(=O)OC(=O)OCC`, the outcome was inactive.

For `O=C1CCCCCCCCCCCN1`, the result was inactive.

On to `O=C(Cl)c1ccc(C(=O)Cl)cc1`, for which the outcome was inactive.

Regarding `C=C(C)C(=O)OCCOC(=O)C(=C)C`, the call was inactive.

Take `CCCCC(CC)COC(=O)/C=C/c1ccc(OC)cc1` (stereo not given): the molecule was called inactive.

In the case of `CC(C)COC(=O)CC(C(=O)OCC(C)C)S(=O)(=O)O` (stereo not given), the result was inactive.
